This passage reports Potency results from PubChem BioAssay (Tox21).

A short description of assay [1]: Nuclear factor erythroid 2-related factor 2/antioxidant responsive element (Nrf2/ARE) small molecule agonists: luciferase reporter gene qHTS assay in human keratinocytes (AID 1919969). Also: nearly all actives have a fitted effect of over 35% in size. Also: potency is read from the fitted curve at half-maximal effect.
Assay [2] concerns the target Gonadotropin-releasing hormone receptor (Homo sapiens) (UniProt P30968). The experiment in a line: Human gonadotropin-releasing hormone receptor (GnRHR) small molecule agonists, calcium flux assay in GnRHR-HEK293 cells (AID 1920063). Also: nearly all actives have a fitted effect of over 35% in size. Also: potency is read from the fitted curve at half-maximal effect. The method, boiled down:
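Calcium flux, agonist mode, human GnRHR stably integrated in HEK293; dye 1 h at 37 C before compound; Ex/Em=480/540 kinetic read, 3 min; 15 concentrations, triplicate.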

Assay [3] can be described thus: G protein-coupled receptor (GPCR) small molecule agonists, calcium flux assay: HEK293 wild type cell line counter screen (AID 1920065). An outline of the steps:
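Non-specific calcium responders were flagged by adding DMSO-dissolved compounds to dye-loaded cells and reading 480/540 nm fluorescence each second for 3 min; ATP served as positive control.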

A short description of assay [4]: p53 small molecule agonists, cell-based qHTS assay with human liver microsomes (AID 1963577).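 Also: p53 response element beta-lactamase reporter cells with liver microsomes plus NADPH.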 An outline of the steps:
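Steps: plate p53RE-bla cells, incubate 5 h at 37 C; add compound in DMSO; add microsomes (0.5 mg/mL final) and NADPH (0.5 mg/mL final); incubate 16 h at 37 C; add LiveBLAzer, 2 h RT; read fluorescence.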

Assay [5] in a line: p53 small molecule agonists, cell-based qHTS assay with rat liver microsomes (AID 1963578). An outline of the steps:
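Metabolic activation is supplied by rat liver microsomes with NADPH (each 0.5 mg/mL final). p53RE-bla cells incubate with compound 16 h at 37 C; reporter activity is measured by LiveBLAzer fluorescence.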

Assay [6] in a line: p53 small molecule agonists, cell-based qHTS assay with human liver microsomes: qHTS cell viability counter screen (AID 1963579). Also: nearly all actives have a fitted effect of over 45% in size. The method, boiled down:
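After the 460/530 nm beta-lactamase read, CellTiter-Glo was added to the same wells and luminescence measured after 30 min at room temperature, giving viability of p53RE-bla cells treated 16 h with compounds plus microsomes and NADPH.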

Assay [7] can be described thus: p53 small molecule agonists, cell-based qHTS assay with rat liver microsomes: qHTS cell viability counter screen (AID 1963580). Also: nearly all actives have a fitted effect of over 45% in size. Also: potency is read from the fitted curve at half-maximal effect. The method, boiled down:
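Luminescent ATP readout (CellTiter-Glo, 30 min at room temperature) reports viability of p53RE-bla HCT-116 cells after 16 h at 37 C with test compounds under metabolic activation by rat liver microsomes and NADPH at 0.5 mg/mL final each.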

For assay [8], the target named is 5-hydroxytryptamine receptor 2A (Homo sapiens) (UniProt P28223). The assay can be described thus: 5-hydroxytryptamine receptor 2A (HTR2A) small molecule antagonists, cell-based qHTS assay (AID 1963586). Also: nearly all actives have a fitted effect of over 45% in size. Also: potency is read from the fitted curve at half-maximal effect. An outline of the steps:
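CHO cells stably expressing human HTR2A were plated for 18 h at 37 C, then loaded with calcium dye for 1 h. Compounds were preincubated 5 min at room temperature before DOI (4 nM solution) was added. Kinetic fluorescence was read for 3 min.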

The target is the same in assay [9]. The experiment in a line: 5-hydroxytryptamine receptor 2A (HTR2A) small molecule agonists, cell-based qHTS assay (AID 1963587). Also: nearly all actives have a fitted effect of over 30% in size. Also: potency is read from the fitted curve at half-maximal effect. The method, boiled down:
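HTR2A-CHO cells, plated 18 h at 37 C/5% CO2, dye-loaded 1 h at 37 C; compounds in DMSO added by pin tool (agonist mode). Intracellular calcium flux read as kinetic fluorescence on FDSS over 2 min at 1 s intervals.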

The target of assay [10] is Muscarinic acetylcholine receptor M1 (Homo sapiens) (UniProt P11229). The experiment in a line: Cholinergic receptor muscarinic 1 (CHRM1) small molecule antagonists, cell-based qHTS assay (AID 1963588). Also: nearly all actives have a fitted effect of over 40% in size. An outline of the steps:
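Compounds were tested at 15 concentrations in three independent runs. Dye-loaded CHRM1-CHO cells were exposed 5 min at room temperature before stimulation by acetylcholine added at 50nM. Intracellular calcium was read kinetically on FDSS for 3 min.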

Assay [11] can be described thus: cAMP Responsive Elements (CRE) small molecule agonists, cell-based qHTS assay (AID 1963590). An outline of the steps:
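Quantitative HTS for CRE agonists: HEK 293T CRE-bla cells, overnight plating, 3 h compound incubation at 37 C/5% CO2, then 2 h room-temperature LiveBLAzer B/G FRET substrate loading.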

The nature of assay [12]: cAMP Responsive Elements (CRE) small molecule antagonists, cell-based qHTS assay (AID 1963591; active = well fitted inhibition curve with a large enough effect in the signal ratio in the repeat runs, not every such curve was filed as active; the % refers to the signal ratio; also: potency is read from the fitted curve at half-maximal effect). An outline of the steps: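 Fluorescence intensity from cleaved LiveBLAzer B/G substrate (2 h, room temperature) quantified CRE-bla activity in HEK 293T cells exposed 3 h to compound with 0.25 uM final NKH477.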
The target in assay [13] is Beta-2 adrenergic receptor (Homo sapiens) (UniProt P07550). The assay can be described thus: Adrenergic beta2 receptor (ADRB2) small molecule antagonists, cell-based qHTS assay (AID 1963592). Also: series mostly up to about 92 µM; nearly all actives have a fitted effect of over 50% in size. The method, boiled down:
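Assay format: CHO-ADRB2 cells, 18-20hr seeding at 37C/5% CO2, then compound plus 1nM isoproterenol agonist mix for 0.5hr RT. Homogeneous time-resolved fluorescence cAMP detection after 1hr, expressed as 665/615 nm ratio.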

Assay [14] has as its target D(2) dopamine receptor (Homo sapiens) (UniProt P14416). The assay can be described thus: Dopamine D2 receptor (DRD2) small molecule agonists, cell-based qHTS assay (AID 1963594). Also: nearly all actives have a fitted effect of over 35% in size. An outline of the steps:
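HEK293 cells stably expressing DRD2 were cultured 24 h at 37 C, then given Ro20-1724 (0.1 mM final) and compounds for 10 min at room temperature. NKH477 (200nM) was then added for 30 min. cAMP was read by HTRF.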

For assay [15], the target named is KiSS-1 receptor (Homo sapiens) (UniProt Q969F8). The assay can be described thus: Human kisspeptin (KISS1R) small molecule agonists, calcium flux assay in KISS1R-HEK293 cells (AID 1920064; active = well fitted activation curve with a large enough effect in the repeat runs). An outline of the steps:
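Triplicate 15-concentration series were applied to dye-loaded human KISS1R HEK293 cells, and agonist-evoked calcium fluorescence was captured for 3 min.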

Assay [16] concerns the target Muscarinic acetylcholine receptor M1 (Homo sapiens) (UniProt P11229). The experiment in a line: Cholinergic receptor muscarinic 1 (CHRM1) small molecule agonists, cell-based qHTS assay (AID 1963589). Also: nearly all actives have a fitted effect of over 35% in size. The method, boiled down:
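qHTS, 15-point titration, 3 independent runs: compounds pin-transferred onto dye-loaded CHRM1-CHO cells (human M1), calcium fluorescence followed every second to detect agonism.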

Assay [17] addresses D(2) dopamine receptor (Homo sapiens) (UniProt P14416). The experiment in a line: Dopamine D2 receptor (DRD2) small molecule antagonists, cell-based qHTS assay (AID 1963595; active = well fitted inhibition curve with a large enough effect in the signal ratio in the repeat runs, with a control signal flat; the % refers to the signal ratio). The method, boiled down: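 HEK293 cells stably expressing DRD2 were preincubated with 0.1 mM Ro20-1724, then with compound for 10 min at room temperature. Cells were stimulated with 200 nM NKH477 plus 12 nM quinpirole for 30 min, and cAMP was read by HTRF.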

The nature of assay [18]: p53 small molecule agonists, cell-based qHTS assay: qHTS cell viability counter screen (AID 1963581). Also: nearly all actives have a fitted effect of over 45% in size. Also: potency is read from the fitted curve at half-maximal effect. An outline of the steps: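 Multiplexed with the reporter read, a CellTiter-Glo step (30 min, room temperature) gauges ATP-based viability of HCT-116 p53RE-bla cells after 16 h compound incubation at 37 C.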
The nature of assay [19]: p53 small molecule agonists, cell-based qHTS assay (AID 1963582; active = well fitted activation curve with a large enough effect in the signal ratio in the repeat runs, not every such curve was filed as active; the % refers to the signal ratio; also: potency is read from the fitted curve at half-maximal effect). An outline of the steps: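 Beta-lactamase reporter cells (p53RE-bla) treated with compounds for 16 h at 37 C; FRET substrate, 2 h, room temperature; fluorescence intensity.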

Results filed as inconclusive are left out. Activity calls are given as the source filed them. Unless noted, calls follow the shape of the full dose curve.

5-hydroxytryptamine receptor 2A (Homo sapiens), sequence (P28223 whole entry, looked up): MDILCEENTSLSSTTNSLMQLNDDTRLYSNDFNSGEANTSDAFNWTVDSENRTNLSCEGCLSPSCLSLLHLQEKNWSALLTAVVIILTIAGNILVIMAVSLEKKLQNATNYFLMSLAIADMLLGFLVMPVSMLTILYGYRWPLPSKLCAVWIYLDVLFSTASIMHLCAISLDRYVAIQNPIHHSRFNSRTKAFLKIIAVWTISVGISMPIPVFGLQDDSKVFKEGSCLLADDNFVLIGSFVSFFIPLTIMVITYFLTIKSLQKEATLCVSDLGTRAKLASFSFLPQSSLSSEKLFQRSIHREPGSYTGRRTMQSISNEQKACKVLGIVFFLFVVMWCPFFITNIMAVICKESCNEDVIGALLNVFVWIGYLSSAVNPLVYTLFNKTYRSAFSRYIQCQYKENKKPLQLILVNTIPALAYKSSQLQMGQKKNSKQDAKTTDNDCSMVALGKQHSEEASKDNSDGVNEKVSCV
KiSS-1 receptor (Homo sapiens), sequence (Q969F8 whole entry, looked up): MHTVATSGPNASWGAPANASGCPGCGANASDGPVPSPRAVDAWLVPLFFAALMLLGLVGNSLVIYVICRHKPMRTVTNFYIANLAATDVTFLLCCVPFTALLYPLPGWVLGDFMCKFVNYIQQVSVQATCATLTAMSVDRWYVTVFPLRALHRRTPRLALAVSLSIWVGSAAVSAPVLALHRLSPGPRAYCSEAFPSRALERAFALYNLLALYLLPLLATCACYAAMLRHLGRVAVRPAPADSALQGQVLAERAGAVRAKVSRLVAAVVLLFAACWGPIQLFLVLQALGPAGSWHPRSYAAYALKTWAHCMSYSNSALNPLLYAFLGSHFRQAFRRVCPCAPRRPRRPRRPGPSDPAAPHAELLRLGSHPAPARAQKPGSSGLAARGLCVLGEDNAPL
D(2) dopamine receptor (Homo sapiens), sequence (P14416 whole entry, looked up): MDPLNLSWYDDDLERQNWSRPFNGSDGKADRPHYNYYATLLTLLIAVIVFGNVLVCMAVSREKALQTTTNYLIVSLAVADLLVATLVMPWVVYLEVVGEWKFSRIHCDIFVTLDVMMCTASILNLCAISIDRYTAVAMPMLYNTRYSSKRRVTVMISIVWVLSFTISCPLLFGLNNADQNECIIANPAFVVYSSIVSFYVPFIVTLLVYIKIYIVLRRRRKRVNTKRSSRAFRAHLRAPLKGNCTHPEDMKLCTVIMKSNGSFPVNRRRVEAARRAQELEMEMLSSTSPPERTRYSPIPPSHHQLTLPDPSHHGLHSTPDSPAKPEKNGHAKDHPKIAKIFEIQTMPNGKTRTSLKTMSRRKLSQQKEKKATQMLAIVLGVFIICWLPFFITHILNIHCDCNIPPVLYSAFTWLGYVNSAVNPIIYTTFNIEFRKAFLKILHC
Beta-2 adrenergic receptor (Homo sapiens), sequence (P07550 whole entry, looked up): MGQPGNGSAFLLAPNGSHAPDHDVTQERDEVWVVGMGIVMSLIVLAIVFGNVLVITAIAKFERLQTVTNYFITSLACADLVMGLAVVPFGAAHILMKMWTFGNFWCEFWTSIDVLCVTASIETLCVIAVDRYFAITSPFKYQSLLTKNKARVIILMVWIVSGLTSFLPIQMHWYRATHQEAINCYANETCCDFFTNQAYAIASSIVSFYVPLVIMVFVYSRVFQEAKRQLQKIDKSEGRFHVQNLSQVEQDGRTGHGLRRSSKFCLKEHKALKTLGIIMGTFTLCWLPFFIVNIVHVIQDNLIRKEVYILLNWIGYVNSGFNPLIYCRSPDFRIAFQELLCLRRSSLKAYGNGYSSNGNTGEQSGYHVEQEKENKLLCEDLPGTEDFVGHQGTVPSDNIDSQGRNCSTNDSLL
Gonadotropin-releasing hormone receptor (Homo sapiens), sequence (P30968 whole entry, looked up): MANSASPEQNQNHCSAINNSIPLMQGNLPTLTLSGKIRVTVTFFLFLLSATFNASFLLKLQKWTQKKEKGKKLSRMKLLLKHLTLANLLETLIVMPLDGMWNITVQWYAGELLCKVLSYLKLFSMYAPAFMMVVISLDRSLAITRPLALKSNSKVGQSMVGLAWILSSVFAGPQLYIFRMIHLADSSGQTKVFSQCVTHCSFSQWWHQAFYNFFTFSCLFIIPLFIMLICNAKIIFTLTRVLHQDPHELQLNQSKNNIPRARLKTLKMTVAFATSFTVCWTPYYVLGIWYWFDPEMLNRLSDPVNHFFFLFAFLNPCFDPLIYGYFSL
Muscarinic acetylcholine receptor M1 (Homo sapiens), sequence (P11229 whole entry, looked up): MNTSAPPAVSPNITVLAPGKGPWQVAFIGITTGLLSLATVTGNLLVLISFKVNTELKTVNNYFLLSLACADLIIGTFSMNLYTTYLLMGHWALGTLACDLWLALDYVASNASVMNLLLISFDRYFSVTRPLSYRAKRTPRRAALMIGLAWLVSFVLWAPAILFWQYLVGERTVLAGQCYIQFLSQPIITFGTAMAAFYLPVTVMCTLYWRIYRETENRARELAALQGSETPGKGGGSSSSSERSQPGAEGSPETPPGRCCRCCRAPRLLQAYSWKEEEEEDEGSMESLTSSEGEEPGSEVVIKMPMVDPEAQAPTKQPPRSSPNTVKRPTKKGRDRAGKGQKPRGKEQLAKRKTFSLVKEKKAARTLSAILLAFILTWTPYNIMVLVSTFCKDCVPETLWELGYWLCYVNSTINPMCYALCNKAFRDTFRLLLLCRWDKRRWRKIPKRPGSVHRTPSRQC

Consider `CCCCCCCCOC(=O)c1cc(O)c(O)c(O)c1`, for which the Potency entry in assay [1], in assay [3], in [4], in assay [5], in assay [6] and in assay [7] was “inactive” each time. In addition, the Potency entry in assay [8], in assay [10], in assay [11], in [13] and in assay [14] was “inactive” throughout. For the same molecule, the Potency in assay [2] is 34.7 µM (active); in assay [9], 49 µM (active); in assay [12] it was 30.6 µM (active).

For `CC(=O)c1ccc2c(c1)Cc1ccccc1-2`, the Potency entry in [1], in [2], in assay [15], in [6], in assay [8] and in assay [9] was “inactive” each time. The Potency entry in [10], in assay [16], in [12], in [13], in assay [14] and in assay [17] was “inactive” in each case.

Consider `CCO[C@@H]1O[C@H](C(COCc2ccccc2)OCc2ccccc2)[C@H](OCc2ccccc2)[C@H]1O` (stereo partly drawn), for which the Potency result in [1], in [2], in [3], in assay [6], in assay [7] and in assay [18] was “inactive” throughout. Moreover, the Potency entry in assay [8], in [9], in assay [10], in assay [16], in assay [11] and in [12] was “inactive” each time. Moreover, the Potency result in [13], in assay [14] and in assay [17] was “inactive” in each case.

With `CCOc1ccc(N=Nc2ccc(/C=C/c3ccc(N=Nc4ccc(OCC)cc4)cc3S(=O)(=O)O)c(S(=O)(=O)O)c2)cc1`, the Potency entry in assay [1], in assay [2], in assay [3], in assay [4], in assay [5] and in [6] was “inactive” throughout. Also, the Potency result in [18], in [19], in [8], in assay [9], in assay [10] and in assay [16] was “inactive” throughout. Moreover, the Potency entry in assay [11], in assay [13], in assay [14] and in [17] was “inactive” in each case.

As for `CN(C)c1ccc(N=Nc2ccccc2C(=O)O)cc1`, the Potency in assay [1] is 61.1 µM (active). For the same molecule, the Potency result in assay [2], in assay [15], in [4], in assay [5], in assay [7] and in assay [8] was “inactive” throughout. Besides, the Potency entry in assay [9], in assay [10], in [16], in assay [13], in [14] and in [17] was “inactive” throughout.

With `O=C(Nc1ccccc1)OCC(CN1CCCCC1)OC(=O)Nc1ccccc1` (stereo not drawn), the Potency entry in [1], in assay [2], in assay [3], in [6], in assay [7] and in [8] was “inactive” throughout. The Potency result in assay [9], in [10], in [16], in assay [11], in assay [12] and in assay [13] was “inactive” throughout. Also, the Potency result in assay [14] and in assay [17] was “inactive” in each case. For the same molecule, the Potency in assay [18] was 12.6 µM (active).

For the molecule `Oc1cccc2c(O)cccc12`, the Potency was 27.3 µM (active) in assay [1] and 32.4 µM (active) in assay [7]. The Potency entry in [2], in [3], in assay [4], in [5], in assay [18] and in assay [8] was “inactive” each time. In addition, the Potency result in assay [9], in [10], in assay [16], in assay [11], in [12] and in assay [17] was “inactive” throughout.

As to `CCCC(CC)CCCCCCCN` (stereo not drawn), the Potency entry in assay [1], in assay [2], in assay [3], in assay [6], in [7] and in assay [18] was “inactive” in each case. Moreover, the Potency entry in assay [19], in [16], in [11], in assay [12], in assay [13] and in [14] was “inactive” each time. For the same molecule, in [17], the Potency entry is “inactive”. Besides, the results for the Potency in assay [8] and in assay [9] were 24.2 µM (active) and 44.7 µM (active), respectively.

Consider `Cc1cc(=O)oc2cc(N(C)C)ccc12`, for which the Potency result in assay [1], in assay [2], in assay [15], in assay [5], in assay [6] and in [7] was “inactive” in each case. For the same molecule, the Potency result in assay [8], in [9], in assay [10], in assay [16], in assay [13] and in [14] was “inactive” in each case. Further, the Potency entry in assay [17] was “inactive”. In addition, the Potency in [19] is 32.4 µM (active).
